Among all 1,900 compounds or so, about 390 (21%) were called active. No rule for the calls is given here. The list is a sample of the results.

Our source for the activity (percent) values is PubChem BioAssay AID493000 (Johns Hopkins Ion Channel Center, 2010).

This assay in a line: carbachol calcium response in non-induced M3R cells, confirmation, counter-screen for RGS4 inhibitor project, cell-based, HEK293 M3R (AID 493000).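 Also: RGS4 induction absent so cells express M3R without RGS4.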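 As to activity (percent): higher means more calcium signal and flags a non-specific hit.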 To be noted: carbachol calcium Fluo-4, at 10 µM, submaximal (EC20) carbachol stimulus; active compounds read high, buffer wells 0%, carbachol control wells 100%.
As to `COc1ccc(-c2csc(Nc3ccc(O)cc3)n2)cc1`, the activity (percent) entry was “inactive”.

For the compound `CC(C)c1nc(SCC(=O)Nc2cccc(C(=O)O)c2)c2c3c(sc2n1)CCCC3`, the activity (percent) is 41.5% (active).

Take `CCC(c1nnnn1Cc1ccco1)N(Cc1cc2cc(OC)ccc2[nH]c1=O)C1CCCCC1` (centres undefined): the activity (percent) entry is “inactive”.

On to `c1ccc(C[C@H]2CNCCN2CCC23CC4CC(CC(C4)C2)C3)cc1`, for which the activity (percent) result was “inactive”.

As for `Cc1noc(NS(=O)(=O)c2ccc(N/C=C/C(=O)c3ccccc3)cc2)c1C`, the activity (percent) result is “inactive”.

As to `COc1cc(/C=C2/C(=O)ON=C2C)ccc1OCc1ccccc1F`, the activity (percent) result was “inactive”.

On to `O=C(Nc1ccc(Cl)cc1)OCc1cc(-c2ccccc2)on1`, for which the activity (percent) result was “inactive”.

In the case of `Cc1ccc(C)c(Cn2nnc3c(=O)[nH]c(C(=O)Nc4ccc(F)cc4)nc32)c1`, the activity (percent) is 45.5% (active).

In the case of `O=C1c2ccccc2NC(c2ccc(-c3cccc(Cl)c3)o2)N1O` (centres undefined), the activity (percent) result was “inactive”.

Take `Cc1ccc(S/C(=N\S(=O)(=O)c2ccc(Cl)cc2)c2ccccc2)cc1`: the activity (percent) entry was “inactive”.

`O=S(=O)(Nc1nccs1)c1ccc2c(c1)OCCO2`: the activity (percent) result is “inactive”.

`O=C(NCc1ccccc1)c1ccc(S(=O)(=O)Nc2cccc(C(F)(F)F)c2)cc1`: the activity (percent) entry is “inactive”.

Consider `COc1ccc(NCc2nnc(SCc3ccccc3)n2-c2ccc(OC)cc2)cc1`, for which the activity (percent) result was “inactive”.

Regarding `Cc1cc(C)nc(S/C=C/C(=O)c2ccccc2)n1`, the activity (percent) result is “inactive”.

With `Cc1ccc(/C=C2\CCn3c2nc2cc(C(=O)O)ccc2c3=O)c(C)c1`, the activity (percent) was 33% (active).

Consider `CC(C)Cc1nc(Nc2ccc(S(=O)(=O)N3CCCC3)cc2)c2nnn(Cc3ccccc3)c2n1`, for which the activity (percent) entry was “inactive”.

With `O=[N+]([O-])/C=C/c1ccc2c(ccn2Cc2ccccc2)c1`, the activity (percent) entry was “inactive”.

For `Cc1nn2c(=O)cc(COC(=O)c3ccc(NC(=O)C(C)(C)C)cc3)nc2s1`, the activity (percent) entry was “inactive”.

Consider `COC(=O)C1CCN(C(=O)c2cc(=O)[nH]c3ccccc23)CC1`, for which the activity (percent) entry was “inactive”.

For `Cn1c(-c2ccco2)nc2cc3ccccc3cc21`, the activity (percent) entry is “inactive”.

For `C#CCOc1ccc(/C=C2/C(=O)NN(c3ccccc3)C2=O)cc1OC`, the activity (percent) result was “inactive”.

`Oc1ccc(/C=N/Nc2ccc(C(F)(F)F)cn2)cc1O`: the activity (percent) is 34.5% (active).

On to `CCc1nnc(NS(=O)(=O)c2ccc(N=Cc3c(C)[nH]n(-c4ccc(C)cc4)c3=O)cc2)s1`, for which the activity (percent) result was “inactive”.

Take `Cc1nc(Nc2ccc(S(=O)(=O)N3CCCC3)cc2)c2nnn(Cc3ccccc3)c2n1`: the activity (percent) result is “inactive”.

For `COC(=O)Cn1cc(/C=C/[N+](=O)[O-])c2ccccc21`, the activity (percent) was 38% (active).

In the case of `COc1cc(Br)cc(/C=N/c2ncn[nH]2)c1O`, the activity (percent) result was “inactive”.

On to `O=C(CCN1CCc2ccccc2C(O)(c2ccccc2)C1)c1ccc2c(c1)OCCO2` (centres undefined), for which the activity (percent) was 34.5% (active).

In the case of `O=C(O)C(c1ccccc1)N1C(=O)/C(=C\c2ccc(-c3cccc(Cl)c3)o2)SC1=S` (centres undefined), the activity (percent) result is “inactive”.

Take `C1=C(N2CCOCC2)/C(=C/c2nc3ccccc3[nH]2)CC1`: the activity (percent) result was “inactive”.

With `O=C(N/N=C/c1ccccc1O)/C(=C/c1ccccc1)CCO`, the activity (percent) result is “inactive”.

Take `Brc1ccc(-c2csc(N/N=C/c3cccnc3)n2)cc1`: the activity (percent) entry is “inactive”.

Consider `Cc1ccsc1/C=N/n1c(=S)[nH]nc(C)c1=O`, for which the activity (percent) result is “inactive”.

In the case of `Cc1ccc(Sc2cc(N3CCOCC3)nc(-c3ccccc3)n2)cc1`, the activity (percent) is 55.5% (active).

Regarding `C#CCOc1ccc(/C=C2/C(=O)ON=C2C)cc1OCC`, the activity (percent) entry is “inactive”.

With `Cc1c(NC(=O)c2coc(=O)c(Br)c2)c(=O)n(-c2ccccc2)n1C`, the activity (percent) entry was “inactive”.

For the compound `O=C(/C=C/c1ccc(Cl)c([N+](=O)[O-])c1)c1cccnc1`, the activity (percent) is 43.5% (active).

As to `O=C(/C=C/Sc1ncn[nH]1)c1ccc(Cl)cc1`, the activity (percent) was 32.5% (active).

Turning to `Oc1ccc(-c2[nH]ncc2-c2nc3ccccc3s2)c(O)c1`, the activity (percent) result is “inactive”.

In the case of `CCOc1ccc(NC(=O)C/C(C)=N/NC(=O)Cc2cccs2)cc1`, the activity (percent) entry is “inactive”.

For the compound `C=C(C)C(=O)O[C@H]1C/C(C)=C\C(=O)/C=C(\C)[C@H](O)[C@@H]2OC(=O)C(=C)[C@@H]21`, the activity (percent) entry is “inactive”.

`Cc1ccc(NC(=O)c2c(NC(=O)CCC(=O)O)sc3c2CCCCC3)cc1`: the activity (percent) result is “inactive”.

For `Cc1nc(-c2ccccc2)sc1C(=O)/C=C/c1ccccc1`, the activity (percent) entry was “inactive”.

As to `CCCCOC(=O)CNc1nnc(SCC(=O)OCC)[nH]c1=O`, the activity (percent) result was “inactive”.

In the case of `COc1ccc(/C=C/C(=O)c2ccc(OC)cc2O)cc1`, the activity (percent) result is “inactive”.

On to `O=C(COC(=O)c1cccc(Br)c1)Nc1cccc2c1C(=O)c1ccccc1C2=O`, for which the activity (percent) result is “inactive”.

`CCOc1ccc(/C=N/NC(=O)CSc2ccccn2)cc1O`: the activity (percent) entry was “inactive”.

With `Nc1cccc(-c2cc(-c3ccccc3)nc(-c3cccc(N)c3)n2)c1`, the activity (percent) entry was “inactive”.

With `CNCC(O)c1ccc(O)c(O)c1` (centres undefined), the activity (percent) entry is “inactive”.

Turning to `CCOC(=O)C1=NN(c2ccc(Cl)cc2)/C(=C/C2=NCCc3cc(OC)c(OC)cc32)S1`, the activity (percent) result is “inactive”.

`CNc1nc(Nc2ccc(C)c(Cl)c2)nc(N)c1[N+](=O)[O-]`: the activity (percent) entry is “inactive”.

Take `Cc1ccc(SC(CC(=O)c2ccc(C(C)(C)C)cc2)C(=O)O)cc1` (centres undefined): the activity (percent) result was “inactive”.

Consider `COc1cc(/C=C2/SC(=S)N(Cc3ccccc3)C2=O)cc(OC)c1O`, for which the activity (percent) entry is “inactive”.

Turning to `O=C(O)c1ccc2c(c1)C(=O)N(c1ccc(/C=C/C(=O)c3ccccc3)cc1)C2=O`, the activity (percent) is 32% (active).

Consider `Cc1ccc(Nc2nc(N)nc(CN3CCN(Cc4ccccc4)CC3)n2)cc1Cl`, for which the activity (percent) entry was “inactive”.

In the case of `O=C(/C=C/c1ccc(Cl)c([N+](=O)[O-])c1)c1ccc(O)cc1`, the activity (percent) was 43.5% (active).

With `CC(=O)Nc1ccc(S(=O)(=O)Nc2nc(-c3ccc(C(C)(C)C)cc3)cs2)cc1`, the activity (percent) was 51% (active).

Consider `CS(=O)(=O)N(CC(O)Cn1c2ccccc2c2ccccc21)c1cccc2ccccc12` (centres undefined), for which the activity (percent) entry was “inactive”.

For `COc1ccc(S(=O)(=O)Nc2ccc(O)c(Sc3nc4ccccc4s3)c2)cc1`, the activity (percent) result was “inactive”.

On to `CCc1ccc(C2C(C#N)=C(N)N(N3CCOCC3)C3=C2C(=O)CC(C)(C)C3)s1` (centres undefined), for which the activity (percent) result was “inactive”.

On to `COc1ccc(OC)c(S(=O)(=O)N2CCCC(C(=O)N3CCC(C(N)=O)CC3)C2)c1` (centres undefined), for which the activity (percent) result is “inactive”.

For `CCCCC1S/C(=N/N=C/c2cccs2)NC1=O` (centres undefined), the activity (percent) result is “inactive”.

In the case of `O=[N+]([O-])c1c(NCCO)cc(Sc2nc3ccccc3s2)c2nonc12`, the activity (percent) entry is “inactive”.

Regarding `C=CCSc1nc2c(c(=O)[nH]1)C(C(C)C)C(C#N)=C(N)O2` (centres undefined), the activity (percent) was 49.5% (active).

As for `C=CCOc1ccc(/C=C2/C(=O)ON=C2C)cc1OCC`, the activity (percent) is 32.5% (active).
